PubChem BioAssay (NCI)
This is part of a sample that, as a whole, favours compounds with a hit. Of some 79,000 tested, about 15% had one in any assay. A number with no mark means an inactive call. The source made the active and inactive calls. No stated cut-off is given here; in the data, active means growth inhibition above about 70%; inactive means the rest.

Tests used:
[1] = NCI Yeast Anticancer Drug Screen. Data for the rad50 strain (AID 155);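 further: 0% = growth of vehicle-only cultures of the same strain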; conditions: S. cerevisiae rad50 strain growth inhibition, stronger effect = higher value
In short: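 Vehicle-treated cultures provide the reference for the growth inhibition reported for compound-exposed, repair-deficient yeast.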

[2] = NCI Yeast Anticancer Drug Screen. Data for the mec2-1 strain (AID 157); conditions: S. cerevisiae mec2-1 strain, stronger effect = higher value
In short: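 Using mec2-1 yeast: add compound, measure growth, express inhibition versus vehicle-treated cultures.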

[3] = NCI Yeast Anticancer Drug Screen. Data for the sgs1 mgt1 strain (AID 161);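 further: 0% = growth of cultures given vehicle only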; conditions: S. cerevisiae sgs1 mgt1 strain, stronger effect = higher value
In short: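 Growth of a repair-deficient yeast mutant was monitored after compound treatment and expressed as inhibition relative to vehicle-treated cultures.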

[4] = NCI Yeast Anticancer Drug Screen. Data for the cln2 rad14 strain (AID 165);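 further: 0% = growth equal to vehicle treated cultures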; conditions: S. cerevisiae cln2 rad14 strain, stronger effect = higher value
In short: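 Yeast strain cln2 rad14, bearing defects in cell cycle control and DNA repair, serves as the test system; values reflect growth inhibition compared with vehicle.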

[5] = NCI Yeast Anticancer Drug Screen. Data for the bub3 strain (AID 167); conditions: S. cerevisiae bub3 mutant strain, stronger effect = higher value
In short: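 Mutant yeast screening strain plus compound; vehicle-treated cultures serve as the 0% inhibition reference.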

[6] = NCI Yeast Anticancer Drug Screen. Data for the mlh1 rad18 strain (AID 175); conditions: S. cerevisiae mlh1 rad18 strain growth inhibition, stronger effect = higher value
In short: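 Steps: expose repair-defective yeast to compound; measure growth; express inhibition against vehicle-treated controls.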

[7] = at 5.0 µM (retest, dose inferred, filed as 0.5)
[8] = at 50.0 µM (retest, dose inferred, filed as 5.0)

Structure (SMILES)	growth inhibition [1, 7] [%]	growth inhibition [1, 8]	growth inhibition ([1]; at 50.0 µM)	growth inhibition [2, 7] [%]	growth inhibition [2, 8]	growth inhibition ([2]; at 50.0 µM)	growth inhibition [3, 7] [%]	growth inhibition [3, 8]	growth inhibition ([3]; at 50.0 µM)	growth inhibition [4, 7] [%]	growth inhibition [4, 8]	growth inhibition ([4]; at 50.0 µM)	growth inhibition [5, 7] [%]	growth inhibition [5, 8]	growth inhibition ([5]; at 50.0 µM)	growth inhibition [6, 7] [%]	growth inhibition [6, 8]	growth inhibition ([6]; at 50.0 µM)
Cn1sc2ccccc2c1=S	-112	98% (active)	99.6% (active)	-39	99% (active)	99.8% (active)	-47	99% (active)	99.7% (active)	-78	98% (active)	99.5% (active)	-49	98% (active)	99.5% (active)	-95	98% (active)	99.7% (active)
CC(=Nc1ccc(S(=O)(=O)c2ccc(N=C(C)N3CCCCC3)cc2)cc1)N1CCCCC1	0	2%	-0.05%	-1	-1%	4%	-2	1%	-6.45%	-5	-2%	-10.5%	-1	-1%	-2.55%	-2	-5%	-2.15%
CCOC(=O)Cc1nc2ccccc2s1	3	100% (active)	99.2% (active)	2	100% (active)	99.6% (active)	6	99% (active)	99.5% (active)	6	98% (active)	99.2% (active)	9	99% (active)	98.8% (active)	2	99% (active)	99.3% (active)
O=C(Cc1c[nH]c2ccccc12)N/N=C/c1ccc(Cl)cc1[N+](=O)[O-]	-5	73% (active)	39.8%	1	88% (active)	20.4%	-4	94% (active)	36.6%	-5	89% (active)	38.8%	-3	93% (active)	19.5%	13	90% (active)	66.7%
COC(=O)[C@@]12OC[C@]34[C@H]([C@@H](O)[C@@H]1O)[C@@]1(C)CC(=O)C(OC(=O)CC(=O)OC5=C(C)[C@@H]6C[C@H]7OC(=O)[C@H](OC(=O)/C=C(\C)C(C)C)[C@H]8[C@]9(C(=O)OC)OC[C@]78[C@H]([C@@H](O)[C@@H]9O)[C@@]6(C)CC5=O)=C(C)[C@@H]1C[C@H]3OC(=O)[C@H](OC(=O)/C=C(\C)C(C)C)[C@@H]24	45	98% (active)	90.3% (active)	43	99% (active)	92.3% (active)	42	98% (active)	92.5% (active)	49	98% (active)	89.6% (active)	57	99% (active)	92.2% (active)	58	97% (active)	84.5% (active)
CC12CCC(c3sc(N)c(C#N)c31)C2(C)C (centres undefined)	-14	-34%	39%	-2	-25%	60.2%	-13	-4%	34.5%	3	1%	13.8%	-15	-20%	31.7%	-36	-9%	43.8%
CC(=O)NNc1ccc(Cl)cc1[N+](=O)[O-]	18	30%	51%	-5	26%	25.3%	-6	20%	12.1%	5	4%	44.1%	3	19%	77.3% (active)	28	69%	91% (active)
COc1ccc(-c2cc(C(=O)O)c3cccc(C(F)(F)F)c3n2)cc1	15	85% (active)	67.9%	4	83% (active)	57.6%	0	92% (active)	72.9% (active)	22	80% (active)	64.5%	12	78% (active)	59%	17	96% (active)	89.7% (active)
